PubChem BioAssay AID1159580 (chemical genetic matrix, 2015)
“And” between values parts separate entries of the source, which are not always exact repeats. Identical values can stand only once. Screen size: about 5,500 compounds; about 2,000 (36%) were called active. Inconclusive results (about 18%) are left out. No stated cut-off is given here; in the data, active means normalized growth mostly below about 0.91 (no sharp cut-off); inconclusive means no clear call, values can overlap the other calls; inactive means mostly above about 0.92. Some of the results follow.

Assay: chemical genetic growth profiling, strain panel (AID 1159580);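 further: tested at 20 µM; growth read once vehicle control cultures reached saturation at 30 °C; 1 = growth at the plate median or of vehicle wells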
Details: S. cerevisiae deletion strains, growth OD

Measured: normalized growth

NCC(O)c1ccc(O)cc1 (stereo not given)
inactive: locus YAL013W, strain DEP1, stronger effect = lower value 0.996 and 1.01 | locus YAL021C, strain ccr4, stronger effect = lower value 1.01 | locus YAL026C, strain drs2, stronger effect = lower value 1.01 | locus YAL030W, strain snc1, stronger effect = lower value 0.997 | locus YAL040C, strain CLN3, stronger effect = lower value 1 | locus YBL061C, strain skt5, stronger effect = lower value 1.01 | locus YBR009C, strain hhf1, stronger effect = lower value 0.995 | locus YBR021W, strain FUR4, stronger effect = lower value 0.987 | locus YBR023C, strain chs3, stronger effect = lower value 0.998 | locus YBR171W, strain sec66, stronger effect = lower value 0.995 | locus YBR229C, strain ROT2, stronger effect = lower value 0.977 | locus YBR231C, strain swc5, stronger effect = lower value 1.02 | locus YBR279W, strain paf1, stronger effect = lower value 1.02 | locus YCL011C, strain gbp2, stronger effect = lower value 1.03 | locus YCL016C, strain dcc1, stronger effect = lower value 1.03 | locus YCL029C, strain bik1, stronger effect = lower value 0.966 | locus YCL061C, strain MRC1 (second series), stronger effect = lower value 1.01 | locus YCL069W, strain vba3, stronger effect = lower value 1 | locus YCR088W, strain abp1, stronger effect = lower value 0.993 | locus YDL005C, strain med2, stronger effect = lower value 0.998 | locus YDL035C, strain GPR1, stronger effect = lower value 1.01 | locus YDL040C, strain nat1, stronger effect = lower value 0.999 | locus YDL074C, strain BRE1, stronger effect = lower value 1 | locus YDL101C, strain DUN1, stronger effect = lower value 0.987 | locus YDL134C, strain PPH21, stronger effect = lower value 0.996 | locus YDL185W, strain tfp1, stronger effect = lower value 0.977 | locus YDL192W, strain arf1, stronger effect = lower value 0.984 | locus YDR001C, strain nth1, stronger effect = lower value 1.01 | locus YDR069C, strain doa4, stronger effect = lower value 0.996 | locus YDR101C, strain arx1, stronger effect = lower value 0.987 | locus YDR137W, strain rgp1, stronger effect = lower value 1.02 | locus YDR150W, strain NUM1, stronger effect = lower value 1.01 and 1 | locus YDR159W, strain sac3, stronger effect = lower value 0.963 | locus YDR162C, strain NBP2, stronger effect = lower value 0.999 | locus YDR195W, strain ref2 0.947 | locus YDR297W, strain sur2, stronger effect = lower value 1.02 | locus YDR318W, strain mcm21, stronger effect = lower value 0.963 | locus YDR334W, strain swr1, stronger effect = lower value 1 | locus YDR335W, strain msn5, stronger effect = lower value 1.01 | locus YDR363W, strain ESC2, stronger effect = lower value 1 | locus YDR388W, stronger effect = lower value 0.97 | locus YDR392W, strain spt3, stronger effect = lower value 0.995 | locus YDR502C, strain sam2, stronger effect = lower value 0.988 | locus YEL003W, strain gim4, stronger effect = lower value 1.01 | locus YEL037C, strain rad23, stronger effect = lower value 1.01 | locus YEL061C, strain CIN8 (second series), stronger effect = lower value 0.999 | locus YEL061C, strain CIN8, stronger effect = lower value 1 | locus YER002W, strain NOP16, stronger effect = lower value 1 | locus YER015W, strain faa2, stronger effect = lower value 1.01 | locus YER016W, strain bim1, stronger effect = lower value 0.999 | locus YER110C, stronger effect = lower value 0.976 | locus YER111C, strain swi4, stronger effect = lower value 1.01 | locus YER155C, strain BEM2 (second series), stronger effect = lower value 0.977 | locus YER155C, strain BEM2, stronger effect = lower value 0.99 | locus YER167W, strain BCK2, stronger effect = lower value 0.992 | locus YFR010W, strain ubp6, stronger effect = lower value 0.998 | locus YGL078C, strain dbp3, stronger effect = lower value 0.988 | locus YGL086W, strain mad1, stronger effect = lower value 0.993 | locus YGL167C, strain pmr1, stronger effect = lower value 0.997 | locus YGL173C, strain kem1, stronger effect = lower value 1.01 | locus YGL227W, strain vid30, stronger effect = lower value 0.995 | locus YGL240W, strain doc1, stronger effect = lower value 0.985 | locus YGL248W, strain PDE1, stronger effect = lower value 0.989 | locus YGL253W, strain hxk2, stronger effect = lower value 1.03 | locus YGR078C, strain PAC10, stronger effect = lower value 0.989 and 1.03 | locus YGR135W, strain pre9, stronger effect = lower value 0.984 | locus YGR229C, strain SMI1, stronger effect = lower value 1 and 1.01 | locus YGR252W, strain gcn5, stronger effect = lower value 1.03 | locus YHR013C, strain ard1, stronger effect = lower value 0.978 | locus YHR027C, strain rpn1, stronger effect = lower value 1.01 | locus YHR030C, strain SLT2, stronger effect = lower value 0.983 and 0.979 | locus YHR079C, strain IRE1 (second series), stronger effect = lower value 0.975 | locus YHR079C, strain IRE1, stronger effect = lower value 0.982 | locus YHR094C, strain hxt1, stronger effect = lower value 0.986 | locus YHR129C, strain ARP1, stronger effect = lower value 0.994 | locus YHR142W, strain chs7, stronger effect = lower value 1.02 | locus YHR200W, strain rpn10, stronger effect = lower value 0.98 | locus YIL066C, strain RNR3, stronger effect = lower value 0.998 | locus YIL073C, strain SPO22, stronger effect = lower value 0.986 | locus YIL125W, strain kgd1, stronger effect = lower value 0.982 | locus YIR030C, strain dcg1, stronger effect = lower value 0.983 | locus YJL092W, strain hpr5, stronger effect = lower value 1.01 | locus YJL095W, strain BCK1 (second series), stronger effect = lower value 1.01 | locus YJL095W, strain BCK1, stronger effect = lower value 0.962 and 1 | locus YJL115W, strain asf1, stronger effect = lower value 1.01 | locus YJL129C, strain trk1, stronger effect = lower value 1.01 | locus YJL134W, strain LCB3, stronger effect = lower value 0.995 | locus YJL154C, strain vps35, stronger effect = lower value 0.99 | locus YJL164C, strain tpk1, stronger effect = lower value 0.994 | locus YJL166W, strain qcr8, stronger effect = lower value 0.999 | locus YJL168C, strain set2, stronger effect = lower value 0.976 | locus YJL187C, strain SWE1 (second series), stronger effect = lower value 0.988 | locus YJR043C, strain POL32, stronger effect = lower value 0.994 | locus YJR066W, strain TOR1, stronger effect = lower value 0.919 | locus YJR075W, strain HOC1, stronger effect = lower value 0.993
